# Laboratory results from PubChem BioAssay (NCATS).
# Values joined by “and” are separate entries in the source; they are usually repeats but may differ in a detail not shown here. Equal entries are not always repeated. Results filed as inconclusive are left out. Where a call stands in place of a potency, no number is given. Active and inactive are the calls of the source. Unless noted, calls follow the shape of the dose curve; as a rule, active = well fitted curve in the direction sought with a large enough effect; inconclusive = small, poorly fitted or top-dose-only effect, or another doubt; inactive = no such curve, though single readings can be large; an effect the other way counts as inactive or inconclusive.
# Columns and labels:
# [1] = Cell Viability - LYMP2-011 (AID 969); also: nearly all actives have a fitted effect of over 60% in size
# Outline: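 In this qHTS cytotoxicity format, compounds are tested across concentrations on human lymphoblastoid cells in complete medium for 24 hours at 37 C. Viability is taken as cellular ATP measured by luciferase luminescence.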
# [2] = Cell Viability - LYMP2-013 (AID 970); also: series mostly up to about 92 µM; nearly all actives have a fitted effect of over 55% in size
# Outline: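 Cytotoxicity is scored as a concentration-dependent drop in intracellular ATP in human lymphoblastoid cells after 24 hr compound exposure at 37 C. ATP is quantified by luciferase luminescence, and AC50 values come from Hill-equation modeling.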
# [3] = Cell Viability - LYMP2-015 (AID 971); also: nearly all actives have a fitted effect of over 55% in size
# Outline: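 Cells are seeded at 2500 per well and incubated 5 hr at 37 C. Compounds are added across a concentration series for 24 hr at 37 C. CellTiter-Glo is added, and luminescence is read after 30 min at room temperature.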
# [4] = Cell Viability - LYMP2-017 (AID 972); also: series mostly up to about 92 µM; nearly all actives have a fitted effect of over 55% in size
# Outline: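 Cytotoxicity is scored as a concentration-dependent drop in cellular ATP in a human lymphoblastoid line after 24 hr treatment at 37 C. Values are AC50s from Hill-equation modelling.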
# [5] = Cell Viability - LYMP2-019 (AID 973); also: nearly all actives have a fitted effect of over 55% in size
# Outline: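 Cytotoxicity is scored as a concentration-dependent drop in cellular ATP after cells (2500/well) receive compound for 24 hr at 37 C. Tetraoctylammonium bromide serves as positive control.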
# [6] = Cell Viability - LYMP2-021 (AID 974)
# Outline: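 Loss of cellular ATP, measured with a luciferase-based CellTiter-Glo readout, serves as the toxicity signal in human lymphoblastoid cells treated for 24 hours at 37 C. Potency is reported as AC50 from a standard Hill model.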
# [7] = Cell Viability - LYMP2-023 (AID 975)
# Outline: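 Steps: seed 2500 human lymphoblastoid cells per well, incubate 5 hr at 37 C, add compound for 24 hr at 37 C, add CellTiter-Glo, hold 30 min at room temperature, read luminescence. AC50 derived by Hill modelling.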
# [8] = Cell Viability - LYMP2-025 (AID 976); also: series mostly up to about 92 µM
# Outline: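 Acute cytotoxicity is scored as a concentration-dependent fall in intracellular ATP, measured by luciferase luminescence, in human lymphoblastoid LYMP2-025 cells exposed to compound for 24 hours at 37 C. AC50 values come from standard Hill fits.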
# [9] = Cell Viability - LYMP2-002 (AID 977);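 also: series mostly up to about 92 µM; compound exposure lasted 24 h at 37 °C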
# Outline: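 In this qHTS viability screen, 2500 human lymphoblastoid cells per well receive compound for 24 hr at 37 C, and luciferase-based ATP luminescence gives the viability signal. Tetraoctylammonium bromide serves as positive control.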
# [10] = Cell Viability - LYMP2-006 (AID 978); also: series mostly up to about 92 µM; nearly all actives have a fitted effect of over 60% in size
# Outline: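 Human lymphoblastoid cells (LYMP2-006), 2500/well in complete medium, were treated with compound for 24 hr at 37 C. Cellular ATP was read by CellTiter-Glo luminescence after 30 min, and AC50 values came from Hill-equation fits of concentration-response data.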
# [11] = Cell Viability - LYMP2-007 (AID 979);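 also: cells exposed to compound for 24 h before reading; nearly all actives have a fitted effect of over 60% in size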
# Outline: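 Cells are seeded at 2500 per well and rested 5 hr. Compounds are then added over a concentration series for 24 hr at 37 C. CellTiter-Glo is added for 30 min at room temperature before luminescence reading.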
# [12] = Cell Viability - LYMP2-008 (AID 980); also: nearly all actives have a fitted effect of over 60% in size
# Outline: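 Cells seeded at 2500/well and rested 5 hr at 37 C; compounds added over a concentration range and incubated 24 hr at 37 C; CellTiter-Glo added, 30 min at room temperature; luminescence read and AC50 fitted with Hill model.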
# [13] = Cell Viability - LYMP2-010 (AID 981); also: nearly all actives have a fitted effect of over 55% in size
# Outline: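 Steps: seed 2500 LYMP2-010 cells per well; incubate 5 hr at 37 C; add compound; incubate 24 hr at 37 C; add CellTiter-Glo, wait 30 min at room temperature; read luminescence. Concentration-response fitted to Hill equation for AC50.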
# [14] = Cell Viability - LYMP2-012 (AID 982)
# [15] = Cell Viability - LYMP2-014 (AID 983); also: series mostly up to about 92 µM; nearly all actives have a fitted effect of over 50% in size
# Outline: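 Cells are plated at 2500/well and left 5 hr at 37 C. Compounds are added across a concentration range and incubated 24 hr at 37 C in complete medium. CellTiter-Glo is added, and luminescence is read after 30 min at room temperature.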
# [16] = Cell Viability - LYMP2-016 (AID 984); also: nearly all actives have a fitted effect of over 55% in size
# Outline: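 Human lymphoblastoid LYMP2-016 cells, 2500 per well, treated with compounds for 24 h at 37 C. Viability read as intracellular ATP by CellTiter-Glo luminescence after 30 min at room temperature; AC50 from Hill fits of concentration-response.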
# [17] = Cell Viability - LYMP2-018 (AID 985); also: nearly all actives have a fitted effect of over 50% in size
# Outline: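 Seed 2500 lymphoblastoid cells per well, incubate 5 hr at 37 C, add compound and incubate 24 hr at 37 C, add CellTiter-Glo, wait 30 min at room temperature, then read luminescence.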
# [18] = Cell Viability - LYMP2-020 (AID 986)
# Outline: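 Seed 2500 cells per well and incubate 5 hr at 37 C. Add compounds at a concentration series and incubate 24 hr at 37 C. Add CellTiter-Glo, wait 30 min at RT, read luminescence, and fit a Hill curve for AC50.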
# [19] = Cell Viability - LYMP2-022 (AID 987); also: nearly all actives have a fitted effect of over 55% in size
# Outline: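 Cells were seeded at 2500 per well, rested 5 hr at 37 C, and treated with titrated compounds for 24 hr at 37 C. Cellular ATP was then quantified by luciferase luminescence, and AC50 values were derived from Hill-modelled concentration-response curves.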
# [20] = Cell Viability - LYMP2-024 (AID 988); also: nearly all actives have a fitted effect of over 60% in size
# Outline: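 qHTS cytotoxicity, human lymphoblastoid line, complete medium; 24 h cpd treatment, 37 C; CellTiter-Glo ATP luminescence readout; tetraoctylammonium bromide positive control; AC50 via Hill fit.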
# [21] = Cell Viability - LYMP2-026 (AID 989); also: nearly all actives have a fitted effect of over 50% in size
# Outline: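 Cells are seeded at 2500 per well and held 5 hr at 37 C. Compounds are added in concentration series for 24 hr, then CellTiter-Glo reagent is applied and luminescence read.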
# [22] = Cell Viability - LYMP1-002 - Assay at 24 hr (AID 993)
# Outline: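 Acute toxicity is measured as concentration-dependent loss of cellular ATP in a human lymphoblastoid line (Coriell LYMP1-002) after 24 h treatment in complete medium. ATP is quantified by luciferase luminescence and AC50 derived by Hill modelling.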
# [23] = Cell Viability - LYMP1-002 - Assay at 40 hr (AID 994); also: nearly all actives have a fitted effect of over 60% in size
# Outline: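 Cells are plated at 2500 per well and rested 5 hr at 37 C. Compounds are added and incubated 40 hr at 37 C. CellTiter-Glo reagent is added for 30 min at room temperature before luminescence is read.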
# [24] = target: Glucocorticoid receptor (Homo sapiens) (UniProt P04150); assay: qHTS assay for small molecule agonists of glucocorticoid receptor signaling (AID 588532; active = well fitted curve in the direction sought with a large enough effect in the signal ratio, with a control signal flat; the % refers to the signal ratio); conditions: HeLa MMTV-bla, beta-lactamase ratio, agonist, 18 h; stronger effect = higher value; percent of dexamethasone control, DMSO zero
# Glucocorticoid receptor (Homo sapiens), sequence (P04150 whole entry, looked up): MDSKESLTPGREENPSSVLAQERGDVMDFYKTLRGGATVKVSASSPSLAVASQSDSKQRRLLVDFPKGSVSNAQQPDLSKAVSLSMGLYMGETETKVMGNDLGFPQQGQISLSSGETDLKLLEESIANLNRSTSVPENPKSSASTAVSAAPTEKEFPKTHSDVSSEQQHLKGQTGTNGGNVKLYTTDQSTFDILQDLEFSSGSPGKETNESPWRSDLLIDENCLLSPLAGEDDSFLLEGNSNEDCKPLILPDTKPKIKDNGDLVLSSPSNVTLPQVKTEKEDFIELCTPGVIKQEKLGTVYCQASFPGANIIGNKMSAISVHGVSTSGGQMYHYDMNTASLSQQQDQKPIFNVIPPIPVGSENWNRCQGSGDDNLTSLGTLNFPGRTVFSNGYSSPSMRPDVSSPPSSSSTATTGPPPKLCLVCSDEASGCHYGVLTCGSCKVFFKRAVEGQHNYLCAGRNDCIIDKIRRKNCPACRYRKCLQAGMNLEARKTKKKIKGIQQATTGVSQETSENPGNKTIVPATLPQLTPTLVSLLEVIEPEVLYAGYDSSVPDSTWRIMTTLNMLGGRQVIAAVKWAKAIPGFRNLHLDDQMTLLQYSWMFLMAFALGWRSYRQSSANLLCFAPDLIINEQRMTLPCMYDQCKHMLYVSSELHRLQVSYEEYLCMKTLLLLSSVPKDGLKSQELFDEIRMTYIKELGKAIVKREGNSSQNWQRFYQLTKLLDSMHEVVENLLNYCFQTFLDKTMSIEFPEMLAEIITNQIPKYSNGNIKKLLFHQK
# Outline: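 Titration series, up to 92 uM, applied to GRE-bla HeLa cells for 18 h at 37 C. Detection by CCF4 FRET substrate after 2 h at RT.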
# [25] = qHTS assay for small molecule antagonists of retinoid X receptor alpha signaling (AID 588546; active = well fitted inhibition curve with a large enough effect in the signal ratio, with a control signal flat, not every such curve was filed as active; the % refers to the signal ratio;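 also: cells stimulated with 9-cis-retinoic acid as agonist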); conditions: HEK293T RXRa-UAS-bla, beta-lactamase ratio, antagonist mode; measured here: W530 green channel, cytotoxicity proxy
# Outline: (§1)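 Beta-lactamase reporter inhibition, read as CCF4 fluorescence ratio (ex 405, em 460/530 nm) after 2 h at RT. HEK293T UAS-bla cells, 2500/well, were stimulated with 9-cis-RA at 500 or 100 nM final alongside test compound for 18 h at 37 C.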
# [26] = target: Retinoic acid receptor RXR-alpha (Homo sapiens) (UniProt P19793); assay: as above; conditions: HEK293T RXRa-UAS-bla, beta-lactamase ratio, antagonist mode
# Retinoic acid receptor RXR-alpha (Homo sapiens), sequence (P19793 whole entry, looked up): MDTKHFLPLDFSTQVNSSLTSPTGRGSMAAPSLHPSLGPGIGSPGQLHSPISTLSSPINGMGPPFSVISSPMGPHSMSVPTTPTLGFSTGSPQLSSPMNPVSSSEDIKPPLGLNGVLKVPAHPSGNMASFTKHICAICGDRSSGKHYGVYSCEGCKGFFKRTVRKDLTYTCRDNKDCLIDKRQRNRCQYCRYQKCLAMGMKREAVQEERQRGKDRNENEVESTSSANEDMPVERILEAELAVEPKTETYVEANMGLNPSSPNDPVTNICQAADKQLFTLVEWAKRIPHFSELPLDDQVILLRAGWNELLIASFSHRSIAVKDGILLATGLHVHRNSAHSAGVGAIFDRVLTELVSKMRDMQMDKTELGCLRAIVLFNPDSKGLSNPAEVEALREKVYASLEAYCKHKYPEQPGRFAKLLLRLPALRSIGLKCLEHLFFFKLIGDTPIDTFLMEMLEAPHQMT
# Outline: as §1
# [27] = qHTS assay for small molecule disruptors of the mitochondrial membrane potential - 1 hr assay (AID 651754; calls by dose curve; also: nearly all actives have a fitted effect of over 35% in size)
# Outline: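 Loss of mitochondrial potential shifts the cationic dye from red mitochondrial aggregates to green cytoplasmic monomers. Cells (HepG2) are treated with compound for 1 hr before a 30 min dye incubation at 37C.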
# [28] = target: Tumor necrosis factor (Homo sapiens) (UniProt P01375); assay: qHTS assay to identify small molecules that stimulate Tumor Necrosis Factor-alpha (TNF-alpha) secretion (AID 651757; active = well fitted curve in the direction sought with a large enough effect in the signal ratio; the % refers to the signal ratio)
# Tumor necrosis factor (Homo sapiens), sequence (P01375 whole entry, looked up): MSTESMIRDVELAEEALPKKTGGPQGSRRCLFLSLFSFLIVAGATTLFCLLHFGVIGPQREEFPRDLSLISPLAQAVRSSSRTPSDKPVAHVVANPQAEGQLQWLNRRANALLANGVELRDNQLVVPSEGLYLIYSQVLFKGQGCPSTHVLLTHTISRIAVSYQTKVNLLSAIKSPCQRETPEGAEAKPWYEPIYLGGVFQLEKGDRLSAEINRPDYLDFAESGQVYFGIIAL
# Outline: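 Human monocytic THP-1 cells are plated, treated with compound and held at 37 C for 17 hrs. Labeled anti-TNF-alpha antibody mixture is then added; after 3 hr at room temperature, TR-FRET signal reports secreted TNF-alpha.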
# [29] = qHTS assay for environmental chemicals that activate the Aryl hydrocarbon Receptor (AhR) signaling pathway (AID 651777); conditions: 1A2-DRE human hepatoma cells, luciferase, 24 h; activation: stronger effect = higher value; also: nearly all actives have a fitted effect of over 15% in size
# Outline: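 1A2-DRE human hepatoma reporter line; 1,200 cells/well; cmpd or DMSO 24 h, 37 C/5% CO2; One-Glo 30 min RT; luciferase lum.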
# [30] = qHTS assay for small molecule antagonists of the retinoid-related orphan receptor gamma (ROR-gamma) signaling pathway - cell viability counter screen (AID 720652; active = well fitted curve in the direction sought with a large enough effect in the repeat runs; an effect the other way counts as inactive or inconclusive;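 also: CHO reporter cells with doxycycline-induced ROR-gamma expression; series mostly up to about 92 µM; compound exposure lasted 16 hr before ATP read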)
# Outline: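 Steps: seed CHO cells bearing TET-inducible ROR and ROR response element-luciferase; rest 5 hr at 37 C; add compound, then doxycycline; incubate 16 hr; add CellTiter-Glo and read luminescence as ATP-based viability.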
# [31] = qHTS assay for small molecule agonists of the antioxidant response element (ARE) signaling pathway measured by Nrf2-dependant transcriptional activity - cell viability counter screen (AID 720653; active = well fitted curve in the direction sought with a large enough effect in the repeat runs; an effect the other way counts as inactive or inconclusive); conditions: ARE-bla HepG2 viability, CellTiter-Glo ATP luminescence, 16 h; max response: stronger effect = lower value
# Outline: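 ARE-bla HepG2 cells (2,000/well) rested 5 hrs at 37C/5% CO2, then exposed to compounds in DMSO for 16 hrs. Viability was read in the same wells as intracellular ATP by luminescence, 30 min at room temperature after reagent addition.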
# [32] = qHTS assay for cell viability of HEK293 cells (AID 743288); conditions: ATP luminescence (CellTiter-Glo), 18 h; max response: stronger effect = lower value; also: nearly all actives have a fitted effect of over 50% in size
# Outline: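 Steps: plate 2,000 parental HEK293 cells per well; incubate ≥5 h, 37 C; add compounds in DMSO; incubate 18 h, 37 C; add CellTiter-Glo; wait 30 min at room temperature; read luminescence.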
# [33] = qHTS assay for cell viability of the p53RE-bla HCT-116 cell line (AID 743292)
# Outline: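 HCT-116 p53RE-bla cells seeded 4,000/well; 5 h at 37 C; compound (DMSO) added; 16 h at 37 C; CellTiter-Glo added, 30 min RT; luminescence read.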
# [34] = target: Rap guanine nucleotide exchange factor 3 (Homo sapiens) (UniProt O95398); assay: Confirmatory qHTS for agonist of cAMP-regulated guanine nucleotide exchange factor 3 (EPAC1) (AID 1645881);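 also: EPAC1 catalysed release of BODIPY-GDP from Rap1B seen as fluorescence loss; nearly all actives have a fitted effect of over 75% in size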
# Rap guanine nucleotide exchange factor 3 (Homo sapiens), sequence (O95398 whole entry, looked up): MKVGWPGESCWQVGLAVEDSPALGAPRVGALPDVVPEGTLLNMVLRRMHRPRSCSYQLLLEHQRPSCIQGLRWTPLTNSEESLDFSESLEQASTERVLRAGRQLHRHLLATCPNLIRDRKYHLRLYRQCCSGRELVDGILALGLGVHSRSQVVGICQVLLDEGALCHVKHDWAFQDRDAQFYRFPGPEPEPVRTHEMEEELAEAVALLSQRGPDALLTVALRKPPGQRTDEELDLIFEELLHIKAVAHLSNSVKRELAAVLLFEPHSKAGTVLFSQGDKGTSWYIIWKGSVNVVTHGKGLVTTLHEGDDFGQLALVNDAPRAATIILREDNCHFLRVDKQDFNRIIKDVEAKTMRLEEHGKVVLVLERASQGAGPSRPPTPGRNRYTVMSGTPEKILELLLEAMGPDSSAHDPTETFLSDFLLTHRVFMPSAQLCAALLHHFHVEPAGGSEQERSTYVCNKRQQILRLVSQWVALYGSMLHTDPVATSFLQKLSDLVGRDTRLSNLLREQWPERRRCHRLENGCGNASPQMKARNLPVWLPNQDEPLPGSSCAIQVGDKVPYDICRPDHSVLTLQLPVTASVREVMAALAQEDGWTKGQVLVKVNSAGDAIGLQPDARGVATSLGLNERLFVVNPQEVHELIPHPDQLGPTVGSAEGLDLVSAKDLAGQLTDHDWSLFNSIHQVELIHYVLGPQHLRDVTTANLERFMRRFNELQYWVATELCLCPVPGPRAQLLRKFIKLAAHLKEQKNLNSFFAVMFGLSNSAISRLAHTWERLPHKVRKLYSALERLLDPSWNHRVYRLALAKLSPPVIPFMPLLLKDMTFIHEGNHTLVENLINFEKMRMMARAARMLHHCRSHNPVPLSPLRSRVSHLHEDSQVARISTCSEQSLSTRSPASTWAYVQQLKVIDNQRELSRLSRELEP
# [35] = target: Rap guanine nucleotide exchange factor 4 (Homo sapiens) (UniProt Q8WZA2); assay: Confirmatory qHTS for agonist of cAMP-regulated guanine nucleotide exchange factor 4 (EPAC2) (AID 1645884);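 also: nucleotide exchange releases bodipy-GDP from Rap1 and this lowers its fluorescence; nearly all actives have a fitted effect of over 65% in size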
# Rap guanine nucleotide exchange factor 4 (Homo sapiens), sequence (Q8WZA2 whole entry, looked up): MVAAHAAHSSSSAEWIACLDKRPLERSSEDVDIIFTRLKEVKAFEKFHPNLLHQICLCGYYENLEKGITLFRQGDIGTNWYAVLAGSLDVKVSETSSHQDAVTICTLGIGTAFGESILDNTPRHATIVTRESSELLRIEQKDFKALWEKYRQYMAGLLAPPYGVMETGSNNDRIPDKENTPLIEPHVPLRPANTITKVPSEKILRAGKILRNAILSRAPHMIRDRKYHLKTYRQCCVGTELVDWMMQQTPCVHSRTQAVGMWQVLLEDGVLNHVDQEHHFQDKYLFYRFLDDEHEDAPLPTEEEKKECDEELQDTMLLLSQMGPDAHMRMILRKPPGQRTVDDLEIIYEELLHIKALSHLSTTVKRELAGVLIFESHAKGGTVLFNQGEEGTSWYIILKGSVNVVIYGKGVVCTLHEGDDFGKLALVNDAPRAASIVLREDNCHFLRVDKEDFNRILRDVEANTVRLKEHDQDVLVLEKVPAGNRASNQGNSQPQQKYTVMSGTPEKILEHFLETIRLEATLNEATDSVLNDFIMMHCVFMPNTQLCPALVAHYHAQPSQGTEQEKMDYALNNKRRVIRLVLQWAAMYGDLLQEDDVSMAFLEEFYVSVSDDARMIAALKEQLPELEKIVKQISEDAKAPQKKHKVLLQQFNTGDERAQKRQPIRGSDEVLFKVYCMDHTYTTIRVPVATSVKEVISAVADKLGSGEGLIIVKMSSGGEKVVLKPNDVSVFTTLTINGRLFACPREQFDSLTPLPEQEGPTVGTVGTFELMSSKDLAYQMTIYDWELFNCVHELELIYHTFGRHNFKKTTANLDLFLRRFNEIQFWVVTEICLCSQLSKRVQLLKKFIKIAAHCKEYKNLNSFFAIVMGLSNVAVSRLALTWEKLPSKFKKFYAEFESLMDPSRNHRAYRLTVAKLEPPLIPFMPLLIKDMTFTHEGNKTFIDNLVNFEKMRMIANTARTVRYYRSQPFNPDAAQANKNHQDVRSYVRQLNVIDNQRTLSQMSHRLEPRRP
# [36] = target: Rap guanine nucleotide exchange factor 3 (Homo sapiens) (UniProt O95398); assay: Counterscreen qHTS for antagonist of cAMP-regulated guanine nucleotide exchange factor 3 (EPAC1) (AID 1645888);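 also: fluorescence loss as bound BODIPY-GDP is released from Rap1B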
# Outline: (§2)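 Measured: fluorescence of BODIPY-GDP bound to Rap1B, which falls as exchange proceeds. Conditions include 50 uM competing GDP, 5 and 30 min reads, and a later cAMP challenge for antagonist detection.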
# [37] = target: Rap guanine nucleotide exchange factor 3 (Homo sapiens) (UniProt O95398); assay: Counterscreen qHTS for agonist of cAMP-regulated guanine nucleotide exchange factor 3 (EPAC1) (AID 1645889); also: nearly all actives have a fitted effect of over 40% in size
# Outline: as §2
# [38] = target: Nuclear receptor subfamily 1 group I member 2 (Rattus norvegicus) (UniProt Q9R1A7); assay: qHTS assay for small molecule activators of the rat pregnane X receptor (rPXR) signaling pathway (AID 651751; call rule not given here); conditions: rPXR reporter cells, luciferase (One-Glo), 24 h
# Nuclear receptor subfamily 1 group I member 2 (Rattus norvegicus), sequence (Q9R1A7 whole entry, looked up): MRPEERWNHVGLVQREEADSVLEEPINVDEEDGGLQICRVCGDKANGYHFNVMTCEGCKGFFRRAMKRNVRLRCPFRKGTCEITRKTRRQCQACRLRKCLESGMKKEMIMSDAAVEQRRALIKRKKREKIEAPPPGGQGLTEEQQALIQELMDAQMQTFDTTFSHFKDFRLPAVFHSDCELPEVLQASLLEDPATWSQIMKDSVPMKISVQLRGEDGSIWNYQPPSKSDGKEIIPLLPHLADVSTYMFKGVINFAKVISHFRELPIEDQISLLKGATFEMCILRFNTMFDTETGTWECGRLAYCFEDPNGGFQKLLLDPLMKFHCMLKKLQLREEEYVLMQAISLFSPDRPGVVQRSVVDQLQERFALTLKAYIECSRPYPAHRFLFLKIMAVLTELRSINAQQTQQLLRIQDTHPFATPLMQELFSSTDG
# [39] = qHTS assay for small molecule activators of the human pregnane X receptor (PXR) signaling pathway (AID 720659; call rule not given here)
smiles,measurement,setting,value
C[C@H](CCC(=O)O)[C@H]1CC[C@H]2[C@@H]3CC[C@@H]4C[C@H](O)CC[C@]4(C)[C@H]3CC[C@]12C,Potency,[1],inactive
same,Potency,[2],inactive
same,Potency,[3],inactive
same,Potency,[4],inactive
same,Potency,[5],inactive
same,Potency,[6],inactive
same,Potency,[7],inactive
same,Potency,[8],inactive
same,Potency,[9],inactive
same,Potency,[10],inactive
same,Potency,[11],inactive
same,Potency,[12],inactive
same,Potency,[13],inactive
same,Potency,[14],inactive
same,Potency,[15],inactive
same,Potency,[16],inactive
same,Potency,[17],inactive
same,Potency,[18],inactive
same,Potency,[19],inactive
same,Potency,[20],inactive
same,Potency,[21],inactive
same,Potency,[22],inactive
same,Potency,[23],inactive
same,activation,[24],-9.27% (inactive) and -13.3% (inactive)
same,max response,[25],21.6% and 12.2%
same,max response,[26],-5.6% (inactive) and -21.5% (inactive)
same,Potency,[27],inactive
same,outcome,[28],inactive
same,activation,[29],1.31% (inactive) and 0.102% (inactive)
same,Potency,[30],inactive
same,max response,[31],1.28% (inactive) and 4.08% (inactive)
same,max response,[32],-8.43% (inactive) and -9.1% (inactive)
same,Potency,[33],31.6 µM (active) and 35.5 µM (active)
same,Potency,[34],inactive
same,Potency,[35],inactive
same,Potency,[36],inactive
same,Potency,[37],inactive
same,max response,[38],6.51% (inactive) and -5.67% (inactive)
same,outcome,[39],inactive
